The text below walks through data of PubChem BioAssay AID1986 (Sanford-Burnham Center for Chemical Genomics, 2009).

Hit rate of the full screen: of about 290,000 compounds, about 890 (0.31%) were called active. Rule as the data show it: active = inhibition mostly above about 52% (no sharp cut-off); inactive = mostly below about 76%. Many of the other results were omitted from the sample, so actives are more common in it than they were.

A short description of this assay: cell-free HIV fusion peptide-binding blockers – biochemical, uHTS, fluorescence dequenching, primary screen (AID 1986). The following applies: 30 min, stronger effect = higher value.
[1] abbreviates: measured here: repeat confirmation average inhibition, at 18.6 µM.

Regarding `O=C(O)/C=C/c1cccc(NC(=O)Nc2ccc([N+](=O)[O-])cc2)c1`, the inhibition (at 20 µM) is 1.6% (inactive).
On to `CCSc1nnc(-c2sc3nnc(-c4ccccc4)c(-c4ccccc4)c3c2N)o1`, for which the inhibition (at 20 µM) was 98.4% (active).
For `CCOC(=O)c1cc(CC)sc1NC(=O)COc1ccc2c(C)cc(=O)oc2c1`, the inhibition (at 20 µM) was -0.1% (inactive).
The same measure, in the same setting: to `Cc1ccc2nc(/C(C#N)=C\c3ccc(N4CCOCC4)o3)[nH]c2c1` belongs 28% (inactive); to `CCOc1cc(-c2nc(-c3ccncc3)no2)cc(OCC)c1OCC`, 0.5% (inactive); to `COc1ccccc1NC(=O)CCCc1nc(-c2ccc(OC)c(OC)c2)no1`, -1% (inactive).
Still for that read-out and setting: as for `COc1ccc(/C=C2\C(=O)NC(=S)N2C(=O)c2ccc(C)cc2)cc1`, the figure is 63.6% (active).
For `Cc1cccn2cc(CCNC(=O)c3ccco3)nc12`, the inhibition (at 20 µM) is -0.6% (inactive).
The same measure, in the same setting: to `CC(=O)Nc1ccc(S(=O)(=O)Nc2nc3ccccc3nc2Nc2ccc(S(N)(=O)=O)cc2)cc1` belongs 37.9% (inactive); to `COc1c(/C=C2\SC(=Nc3ccccc3Cl)NC2=O)cccc1[N+](=O)[O-]`, 20% (inactive).
Regarding `Oc1oc(-c2ccccc2Br)nc1C=Nc1ccc(Br)cn1`, the inhibition (at 20 µM) was -0.2% (inactive).
On the same count and under the same terms, to `Cc1cccc(C)c1Nc1nnc(SCC(=O)c2ccc3c(c2)NC(=O)CO3)s1` belongs 0.2% (inactive); to `CCOc1ccc(N(C)C(=O)CCc2nnc3ccc(N4CCC5(CC4)OCCO5)nn23)cc1`, 0.1% (inactive); to `c1ccc(Cn2c[n+](Cc3ccccc3)cn2)cc1`, -1.5% (inactive).
Still for that read-out and setting: to `CCC1=NN2C(=N)/C(=C\c3cccn3-c3ccc(Cl)cc3)C(=O)N=C2S1` belongs 30.5% (inactive); to `O=C(CSc1nnc(SCc2ccccc2)s1)N/N=C/C=C/c1ccco1`, 33.4% (inactive).
On to `O=c1c2ccccc2c(/C=N/NS(=O)(=O)c2ccccc2)c(O)n1-c1ccccn1`, for which the inhibition is 109% (active) (at 20 µM) and 78.3% under setting [1].
As to `CCC(=O)Nc1ccc(-c2nnc(SCc3ccc(C(=O)Nc4nccs4)cc3)n2CC)cc1`, the inhibition (at 20 µM) was -0.6% (inactive).
On the same count and under the same terms, to `CC(C)c1ccc(C(=O)NCc2ccc(Cl)cc2)cc1` belongs -2.4% (inactive); to `N/C(=N\NC(=O)c1cccs1)c1cc2ccccc2oc1=O`, 1.8% (inactive).
With `O=S(=O)(NCCC1CC1(Cl)Cl)c1ccccc1` (stereo not drawn), the inhibition (at 20 µM) was -2% (inactive).
Take `CN(C(=O)c1ccc(S(=O)(=O)N(C)C)cc1)c1ccc2ccccc2c1`: under “at 20 µM”, the inhibition is -2% (inactive).
Still for that read-out and setting: as for `C=CCOc1ccc(C2/C(=C(\O)c3ccc4c(c3)OCCO4)C(=O)C(=O)N2CCCN2CCOCC2)cc1` (stereo not drawn), the figure is -1.6% (inactive); as for `C/C(O)=C/c1nc2ccccc2[nH]c1=O`, 0.1% (inactive).
On the same count and under the same terms, to `O=c1[nH]c2ccccc2nc1/C=C(\O)c1cccs1` belongs 66.1% (active).
The same measure, in the same setting: as for `Cc1c(NC(=O)c2ccc3c(c2)C(=O)N(Cc2ccco2)C3=O)cccc1C(=O)O`, the figure is 6.1% (inactive).
As for `CCOC(=O)c1c(-c2ccc(OC)cc2)csc1/N=C/C1C(=O)CCCC1=O`, the inhibition (at 20 µM) was 52.3% (inactive) and the inhibition under setting [1] was 2.2%.
For `CC1CCN(Cc2c(O)ccc3c2O/C(=C\c2ccco2)C3=O)CC1`, the inhibition (at 20 µM) is 56.7% (active) and the inhibition under setting [1] stood at 90.4%.
As to `Clc1ccccc1Cn1c(/C=C/c2ccco2)nc2ccccc21`, the inhibition is 54.5% (inactive) (at 20 µM) and 0.3% under setting [1].
Regarding `O=C(CN1C(=O)NC2(CCCCCCC2)C1=O)N1CCN(C(=O)c2ccco2)CC1`, the inhibition (at 20 µM) is 1.6% (inactive).
On the same count and under the same terms, as for `CN1CC=C2C(C#N)=C(N)C(C#N)(C#N)[C@H](c3cccc(Cl)c3)C2C1` (stereo partly drawn), the figure is 25.6% (inactive).
`O=C1Nc2ccccc2Oc2cc([N+](=O)[O-])ccc21`: for the setting “at 20 µM”, the inhibition is 13% (inactive).
Still for that read-out and setting: as for `CSCc1ccc(C(=O)NC2CC(C)(C)Cc3c2cnn3-c2ccc(F)cc2)o1` (stereo not drawn), the figure is 1.2% (inactive); as for `O=C1NN(c2cccc(Br)c2)C(=O)/C1=C/c1ccc(-c2cc([N+](=O)[O-])ccc2O)o1`, 56.9% (active).
With `O=S(=O)([N-]c1nc2ccccc2nc1-[n+]1ccc(Cc2ccccc2)cc1)c1ccc(Br)s1`, the inhibition (at 20 µM) is 12.8% (inactive).
Regarding `COc1ccc(/C=c2\sc3nc(-c4ccccc4OC)nn3c2=O)c(OC)c1`, the inhibition (at 20 µM) is 11.2% (inactive).
Regarding `Cc1[nH]n(-c2ncc(-c3ccc(Cl)cc3)s2)c(=O)c1C(c1ccc(Cl)cc1)C(C#N)C#N` (stereo not drawn), where the note is “at 20 µM”, the inhibition is 48.5% (inactive).
On the same count and under the same terms, to `O=C1NN(c2ccccc2)C(=O)/C1=C/c1ccc(Sc2ccc(Cl)cc2)o1` belongs 17.5% (inactive); to `CCN(CC)c1ccc2c(Cl)cc(=O)oc2c1`, 3.7% (inactive).
As for `N#Cc1c2nc3ccccc3nc2n2cc(NC(=O)c3ccc(F)cc3)ccc12`, the inhibition by setting is: (at 20 µM) 76.7% (inactive); under setting [1], -2.2%.
On to `CCCCNC(=O)O/N=C(\N)CS(=O)(=O)C(C)(C)C`, for which the inhibition (at 20 µM) was -2.3% (inactive).
The same measure, in the same setting: as for `O=C1/C(=C/c2ccco2)CCc2ccccc21`, the figure is 57.7% (active).
Still for that read-out and setting: as for `COc1cc2ccccc2nn1`, the figure is -0.9% (inactive); as for `Cc1cc(C)c2c(c1)NC(c1cc3c(cc1Br)OCO3)C1CC=CC21` (stereo not drawn), 7.4% (inactive); as for `O=C(CS(=O)(=O)Cc1ccccc1)N1CCN(c2cccc(C(F)(F)F)c2)CC1`, 4.6% (inactive).
On the same count and under the same terms, as for `COc1ccc(-n2c(C)cc(/C=C3\SC(=S)NC3=O)c2C)cc1`, the figure is 32.3% (inactive).
Turning to `CNC(=O)c1ccc(-c2cc(C(F)(F)F)nn2C)s1`, under “at 20 µM”, the inhibition is -1.4% (inactive).
On the same count and under the same terms, to `COc1cc2[nH]c(=S)nc(NCCCOC(C)C)c2cc1OC` belongs -2.4% (inactive).

Usually inhibition stands for the change of the read-out against control, counted positive when it falls.
